Test results taken from PMC5540273 (PLoS ONE, 2017).
Values joined by “and” are separate entries in the source; they are usually repeats but may differ in a detail not shown here. Equal entries are not always repeated. Where two headings read alike, the source gives them in different places.

Key:
ACVR2A = conditions: concentration: 1 μM, replicates: in singlicate; n = 1
ACVR2B = conditions: concentration: 1 μM, replicates: in singlicate, n = 1
ACVRL1 = conditions: concentration: 1 μM, replicates: in singlicate, n = 1
ADCK3 = test system: T1, ADCK3; conditions: concentration: 1 μM, replicates: in singlicate; n = 1
T1 construct: gene CABC1

ADCK4 = conditions: concentration: 1 μM, replicates: in singlicate, n = 1
AKT1 = conditions: concentration: 1 μM, replicates: in singlicate, n = 1
AKT2 = conditions: concentration: 1 μM, replicates: in singlicate, n = 1
AKT3 = conditions: concentration: 1 μM, replicates: in singlicate, n = 1
ALK = conditions: concentration: 1 μM, replicates: in singlicate, n = 1
AMPK-alpha1 = test system: T2, AMPK-alpha1; conditions: concentration: 1 μM, replicates: in singlicate, n = 1
T2 construct: gene PRKAA1

AMPK-alpha2 = test system: T3, AMPK-alpha2; conditions: concentration: 1 μM, replicates: in singlicate, n = 1
T3 construct: gene PRKAA2

ANKK1 = conditions: concentration: 1 μM, replicates: in singlicate; n = 1
ARK5 = test system: T4, ARK5; conditions: concentration: 1 μM, replicates: in singlicate, n = 1
T4 construct: gene NUAK1

ASK1 = test system: T5, ASK1; conditions: concentration: 1 μM, replicates: in singlicate, n = 1
T5 construct: gene MAP3K5

ASK2 = test system: T6, ASK2; conditions: concentration: 1 μM, replicates: in singlicate; n = 1
T6 construct: gene MAP3K6

AURKA = conditions: concentration: 1 μM, replicates: in singlicate, n = 1
AURKB = conditions: concentration: 1 μM, replicates: in singlicate, n = 1
AURKC = conditions: concentration: 1 μM, replicates: in singlicate, n = 1
AXL = conditions: concentration: 1 μM, replicates: in singlicate, n = 1
BIKE = test system: T7, BIKE; conditions: concentration: 1 μM, replicates: in singlicate, n = 1
T7 construct: gene BMP2K
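Further: KINOMEscan kinase panel screen.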

Fc1ccc(-c2nn3c(OCC(F)(F)F)cccc3c2-c2ccncc2)cc1 [GW514784]
%Inh (ACVR2A): 0%
%Inh (ACVR2B): 0%
%Inh (ACVRL1): 0%
%Inh (ADCK3): 18%
%Inh (ADCK4): 46%
%Inh (AKT1): 0%
%Inh (AKT2): 0%
%Inh (AKT3): 0%
%Inh (ALK): 0%
%Inh (AMPK-alpha1): 0%
%Inh (AMPK-alpha2): 0%
%Inh (ANKK1): 25%
%Inh (ARK5): 0%
%Inh (ASK1): 0%
%Inh (ASK2): 0%
%Inh (AURKA): 0%
%Inh (AURKB): 0%
%Inh (AURKC): 0%
%Inh (AXL): 0%
%Inh (BIKE): 11%

O=c1cc(N2CCOCC2)nc2n(Cc3cccc4ccccc34)ccn12 [GSK2333389]
%Inh (ACVR2A): 9%
%Inh (ACVR2B): 0%
%Inh (ACVRL1): 0%
%Inh (ADCK3): 6%
%Inh (ADCK4): 0%
%Inh (AKT1): 0%
%Inh (AKT2): 20%
%Inh (AKT3): 0%
%Inh (ALK): 2%
%Inh (AMPK-alpha1): 0%
%Inh (AMPK-alpha2): 0%
%Inh (ANKK1): 0%
%Inh (ARK5): 33%
%Inh (ASK1): 0%
%Inh (ASK2): 15%
%Inh (AURKA): 0%
%Inh (AURKB): 0%
%Inh (AURKC): 14%
%Inh (AXL): 0%
%Inh (BIKE): 16%

CC(C)Oc1ccc2c(-c3ccnc(Nc4ccc(N5CCN(C)CC5)cc4)n3)cnn2n1 [GW696155]
%Inh (ACVR2A): 0%
%Inh (ACVR2B): 0%
%Inh (ACVRL1): 0%
%Inh (ADCK3): 20%
%Inh (ADCK4): 83%
%Inh (AKT1): 0%
%Inh (AKT2): 0%
%Inh (AKT3): 0%
%Inh (ALK): 42%
%Inh (AMPK-alpha1): 41%
%Inh (AMPK-alpha2): 52%
%Inh (ANKK1): 20%
%Inh (ARK5): 95.5%
%Inh (ASK1): 0%
%Inh (ASK2): 0%
%Inh (AURKA): 98.6%
%Inh (AURKB): 70%
%Inh (AURKC): 75%
%Inh (AXL): 74%
%Inh (BIKE): 99.8%

O=c1cc(N2CCOCC2)nc2n(Cc3cccc(Cl)c3Cl)c(C3CC3)nn12 [GSK2358994]
%Inh (ACVR2A): 0%
%Inh (ACVR2B): 0%
%Inh (ACVRL1): 9%
%Inh (ADCK3): 11%
%Inh (ADCK4): 0%
%Inh (AKT1): 12%
%Inh (AKT2): 0%
%Inh (AKT3): 0%
%Inh (ALK): 0%
%Inh (AMPK-alpha1): 5%
%Inh (AMPK-alpha2): 0%
%Inh (ANKK1): 0%
%Inh (ARK5): 0%
%Inh (ASK1): 0%
%Inh (ASK2): 0%
%Inh (AURKA): 0%
%Inh (AURKB): 4%
%Inh (AURKC): 0%
%Inh (AXL): 3%
%Inh (BIKE): 0%

Cl.Cl.Cl.Fc1ccc(-c2ncn(C3CCNCC3)c2-c2ccnc(Nc3ccccc3)n2)cc1 [SB-238039]
%Inh (ACVR2A): 0%
%Inh (ACVR2B; 1 µM): 0% and 18%
%Inh (ACVRL1; 1 µM): 20% and 17%
%Inh (ADCK3): 0%
%Inh (ADCK4; 1 µM): 25% and 1%
%Inh (AKT1; 1 µM): 21% and 0%
%Inh (AKT2; 1 µM): 10% and 7%
%Inh (AKT3; 1 µM): 24% and 37%
%Inh (ALK; 1 µM): 21% and 0%
%Inh (AMPK-alpha1; 1 µM): 15% and 2%
%Inh (AMPK-alpha2; 1 µM): 17% and 0%
%Inh (ANKK1): 0%
%Inh (ARK5; 1 µM): 9% and 10%
%Inh (ASK1; 1 µM): 34% and 1%
%Inh (ASK2): 0%
%Inh (AURKA; 1 µM): 16% and 36%
%Inh (AURKB; 1 µM): 25% and 0%
%Inh (AURKC; 1 µM): 0% and 19%
%Inh (AXL; 1 µM): 0% and 44%
%Inh (BIKE; 1 µM): 0% and 9%

[2H]C([2H])(c1cccc(C(F)(F)F)c1C)n1ccn2c(=O)nc(N3CCOCC3)cc12 [GSK2336394]
%Inh (ACVR2A): 0%
%Inh (ACVR2B): 1%
%Inh (ACVRL1): 31%
%Inh (ADCK3): 8%
%Inh (ADCK4): 28%
%Inh (AKT1): 0%
%Inh (AKT2): 0%
%Inh (AKT3): 0%
%Inh (ALK): 17%
%Inh (AMPK-alpha1): 0%
%Inh (AMPK-alpha2): 15%
%Inh (ANKK1): 0%
%Inh (ARK5): 0%
%Inh (ASK1): 1%
%Inh (ASK2): 0%
%Inh (AURKA): 0%
%Inh (AURKB): 11%
%Inh (AURKC): 13%
%Inh (AXL): 8%
%Inh (BIKE): 23%

O=C(Nc1n[nH]c2cc(-c3cccc(F)c3)ccc12)C1CC1 [SB-735464]
%Inh (ACVR2A): 32%
%Inh (ACVR2B): 50%
%Inh (ACVRL1): 4%
%Inh (ADCK3): 0%
%Inh (ADCK4): 0%
%Inh (AKT1): 0%
%Inh (AKT2): 0%
%Inh (AKT3): 19%
%Inh (ALK): 0%
%Inh (AMPK-alpha1): 10%
%Inh (AMPK-alpha2): 69%
%Inh (ANKK1): 0%
%Inh (ARK5): 0%
%Inh (ASK1): 0%
%Inh (ASK2): 22%
%Inh (AURKA): 18%
%Inh (AURKB): 39%
%Inh (AURKC): 35%
%Inh (AXL): 27%
%Inh (BIKE): 21%

Fc1ccc(-c2ncn(CCCN3CCOCC3)c2-c2cccnc2)cc1 [SB-211743]
%Inh (ACVR2A): 0%
%Inh (ACVR2B): 0%
%Inh (ACVRL1): 6%
%Inh (ADCK3): 1%
%Inh (ADCK4): 0%
%Inh (AKT1): 0%
%Inh (AKT2): 0%
%Inh (AKT3): 10%
%Inh (ALK): 0%
%Inh (AMPK-alpha1): 4%
%Inh (AMPK-alpha2): 12%
%Inh (ANKK1): 0%
%Inh (ARK5): 12%
%Inh (ASK1): 0%
%Inh (ASK2): 0%
%Inh (AURKA): 15%
%Inh (AURKB): 31%
%Inh (AURKC): 5%
%Inh (AXL): 0%
%Inh (BIKE): 0%
